The source of these data is PubChem BioAssay AID1728 (National Center for Advancing Translational Sciences (NCATS), 2009).

Molecules are shown by their SMILES. The list shows a part of the results. Results filed as inconclusive are left out. Active and inactive are the calls of the source. The call rests on the fitted dose curve; in most records, active means well fitted curve in the direction sought with a large enough effect; inconclusive means small, poorly fitted or top-dose-only effect, or another doubt; inactive means no such curve, though single readings can be large or run the other way.

Chain of RAF proto-oncogene serine/threonine-protein kinase (Homo sapiens) (P04049 whole entry, looked up): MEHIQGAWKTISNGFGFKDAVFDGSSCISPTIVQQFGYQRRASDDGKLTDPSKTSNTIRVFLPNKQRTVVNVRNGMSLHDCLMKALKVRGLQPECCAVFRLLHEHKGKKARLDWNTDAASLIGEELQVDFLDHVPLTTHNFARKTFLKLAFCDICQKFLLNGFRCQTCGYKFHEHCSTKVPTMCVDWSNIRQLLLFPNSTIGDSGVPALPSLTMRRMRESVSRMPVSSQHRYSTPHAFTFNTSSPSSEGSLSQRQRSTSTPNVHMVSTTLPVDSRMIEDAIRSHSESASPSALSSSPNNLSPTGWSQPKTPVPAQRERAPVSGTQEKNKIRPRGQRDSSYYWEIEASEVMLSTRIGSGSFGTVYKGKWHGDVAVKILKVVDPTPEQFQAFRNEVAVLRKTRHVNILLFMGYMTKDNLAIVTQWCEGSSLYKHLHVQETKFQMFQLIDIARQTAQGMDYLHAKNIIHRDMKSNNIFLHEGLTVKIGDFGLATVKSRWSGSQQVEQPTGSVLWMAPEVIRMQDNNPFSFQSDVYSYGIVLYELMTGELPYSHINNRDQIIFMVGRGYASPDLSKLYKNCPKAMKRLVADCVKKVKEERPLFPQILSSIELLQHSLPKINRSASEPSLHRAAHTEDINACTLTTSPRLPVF

The target in this assay is RAF proto-oncogene serine/threonine-protein kinase (Homo sapiens) (UniProt P04049). The assay can be described thus: Assay for Inhibitors of the ERK Signaling Pathway using a Homogeneous Screening Assay: c-Raf Inhibition. As to conditions: homogeneous biochemical assay; series mostly up to 76.9 µM. The source says:
qHTS Assay for Inhibitors of the ERK Signaling Pathway using a Homogeneous Screening Assay
NIH Chemical Genomics Center [NCGC]
NIH Molecular Libraries Screening Centers Network [MLSCN]
Assay Submitter (PI): Dr. Wei Zheng, NCGC/NIH
The Ras/extracellular-signal-regulated kinase (ERK) mitogen activated protein (MAP) kinase signaling pathway (ERK1/2 cascade) plays is a key role in transmitting signals from the cell surface to the nucleus (Nishida and Gotoh 1993; Chang and Karin, 2001). The cascade is initiated by the small G-protein Ras, which recruits Raf […], where activation occurs. Alternatively, this pathway can be activated by elevating intracellular cAMP.
Activation of the ERK pathway is essential in increased cell division and cell survival. Sustained and constitutive activation of the ERK pathway, however, has been linked to uncontrolled cell proliferation, increased cell survival, and tumor progression. Thus, the ERK has been as an attractive target for cancer chemotherapy in the past few years (Sebolt-Leopold and Herrera, 2004). […]
The HTRF kinase assay (components supplied as kit by Cisbio) was chosen for the EGFR and EGFR mutant enzyme assays that applied the time resolved fluorescence resonance energy transfer (TR-FRET) principle. […]
Regarding `CN(C)c1ccc(Nc2c3c4c(cccc4n(C)c2=O)C(=O)c2ccccc2-3)cc1`, the compound was classed as inactive. Take `O=[N+]([O-])c1ccccc1N/N=C1\CCc2ccccc21`: the compound was called inactive.
